Assay results reported in the supplement of paper PMC10849652.
Of roughly 7,900 targets only a part is listed; those with a hit were picked by preference. About 0.6% of all pairs of compound and target were hits. A number with no mark means an inactive call.

Tests used:
Test in all cases: log2 fold change, soluble protein after heating vs DMSO (PISA); higher = thermal stabilisation; K562 cells, 10 uM, 30 min; active = over 0.2 and 3.5 SD of the protein, either way, in both replicates (recomputed)
bafetinib = compound: Cc1ccc(NC(=O)c2ccc(CN3CC[C@H](N(C)C)C3)c(C(F)(F)F)c2)cc1Nc1nccc(-c2cncnc2)n1 [bafetinib]
How it was run: (§1)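 K562 cells at 2×10^6 cells/mL were given 10 μM compound for 30 min. Aliquots then went through 3 min of heating across 48°C-58°C, were pooled, and were extracted in PBS with 0.5% NP-40 at 4°C, and the supernatant after 21,000xg for 90 min was quantified by TMTpro 16plex LC-MS/MS with channel sums equalised. Thermal stability relative to control samples, from duplicates, is given as log2 fold change.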

[1] = compound: Cc1cccc(CC(=O)N2CCc3c2ccc(-c2cn(C)c4ncnc(N)c24)c3F)n1
How it was run: as §1

nilotinib = compound: Cc1cn(-c2cc(NC(=O)c3ccc(C)c(Nc4nccc(-c5cccnc5)n4)c3)cc(C(F)(F)F)c2)cn1 [nilotinib]
How it was run: as §1

[2] = compound: Cc1nc(Nc2n[nH]c3c2CN(C(=O)N[C@H](CN(C)C)c2ccccc2)C3(C)C)c2sccc2n1
How it was run: as §1

dasatinib = compound: Cc1nc(Nc2ncc(C(=O)Nc3c(C)cccc3Cl)s2)cc(N2CCN(CCO)CC2)n1 [dasatinib]
How it was run: as §1

[3] = compound: Cc1ncc(-c2ccnc(Nc3ccc(S(C)(=O)=O)cc3)n2)n1C(C)C
How it was run: as §1

vorinostat = compound: O=C(CCCCCCC(=O)Nc1ccccc1)NO [vorinostat]
How it was run: as §1

citarinostat = compound: O=C(CCCCCCNC(=O)c1cnc(N(c2ccccc2)c2ccccc2Cl)nc1)NO [citarinostat]
How it was run: as §1

[4] = compound: O=C1NC(=O)C(c2cnc3ccccn23)=C1c1cn2c3c(cc(F)cc13)CN(C(=O)N1CCCCC1)CC2
How it was run: as §1

[5] = compound: c1cc(OCCN2CCCCC2)cc(-c2n[nH]c3ccc(-c4nnc[nH]4)cc23)c1
How it was run: as §1

[6] = compound: Cn1cc(-c2ccc3c(c2)CCN3C(=O)Cc2cccc(C(F)(F)F)c2)c2c(N)ncnc21
How it was run: as §1

[7] = compound: Cn1cc(-c2ccc3nnc(C(F)(F)c4ccc5ncccc5c4)n3n2)cn1
How it was run: as §1

tipifarnib = compound: Cn1cncc1[C@@](N)(c1ccc(Cl)cc1)c1ccc2c(c1)c(-c1cccc(Cl)c1)cc(=O)n2C [tipifarnib]
How it was run: as §1

mubritinib = compound: FC(F)(F)c1ccc(/C=C/c2nc(COc3ccc(CCCCn4ccnn4)cc3)co2)cc1 [mubritinib]
How it was run: as §1

[8] = compound: NC(=O)Nc1cc(-c2cccc(F)c2)sc1C(=O)N[C@H]1CCCNC1
How it was run: as §1

[9] = compound: NC(=O)c1cnc(N[C@@H]2CCCC[C@@H]2N)nc1Nc1cccc(-n2nccn2)c1
How it was run: as §1

[10] = compound: NC1(c2ccc(-c3nc4ccn5c(=O)[nH]nc5c4cc3-c3ccccc3)cc2)CCC1
How it was run: as §1

[11] = compound: NCC(=O)Nc1ccc(-n2nc(C(F)(F)F)cc2-c2ccc3c(ccc4ccccc43)c2)cc1
How it was run: as §1

entinostat = compound: Nc1ccccc1NC(=O)c1ccc(CNC(=O)OCc2cccnc2)cc1 [entinostat]
How it was run: as §1

silmitasertib = compound: O=C(O)c1ccc2c(c1)nc(Nc1cccc(Cl)c1)c1ccncc12 [silmitasertib]
How it was run: as §1

UniProt Q9NRR8, sequence (Q9NRR8 whole entry, looked up): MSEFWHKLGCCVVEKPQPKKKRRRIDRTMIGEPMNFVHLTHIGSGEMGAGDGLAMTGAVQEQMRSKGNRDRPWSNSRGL
UniProt P30305, sequence (P30305 whole entry, looked up): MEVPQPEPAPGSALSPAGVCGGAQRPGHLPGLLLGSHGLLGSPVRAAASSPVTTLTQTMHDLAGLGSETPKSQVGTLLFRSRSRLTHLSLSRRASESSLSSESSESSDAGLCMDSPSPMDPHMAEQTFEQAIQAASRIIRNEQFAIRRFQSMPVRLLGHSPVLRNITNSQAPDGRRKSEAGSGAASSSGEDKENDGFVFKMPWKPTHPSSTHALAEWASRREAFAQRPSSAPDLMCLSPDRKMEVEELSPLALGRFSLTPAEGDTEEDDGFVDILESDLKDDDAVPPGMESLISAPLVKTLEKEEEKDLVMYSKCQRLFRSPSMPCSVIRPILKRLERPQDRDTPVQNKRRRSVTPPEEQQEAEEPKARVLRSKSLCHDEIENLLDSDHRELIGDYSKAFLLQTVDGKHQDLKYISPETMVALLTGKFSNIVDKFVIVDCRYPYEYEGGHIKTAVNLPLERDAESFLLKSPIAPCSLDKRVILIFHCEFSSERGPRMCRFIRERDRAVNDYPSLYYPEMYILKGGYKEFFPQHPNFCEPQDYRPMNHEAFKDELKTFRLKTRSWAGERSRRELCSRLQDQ
UniProt Q96G28, sequence (Q96G28 whole entry, looked up): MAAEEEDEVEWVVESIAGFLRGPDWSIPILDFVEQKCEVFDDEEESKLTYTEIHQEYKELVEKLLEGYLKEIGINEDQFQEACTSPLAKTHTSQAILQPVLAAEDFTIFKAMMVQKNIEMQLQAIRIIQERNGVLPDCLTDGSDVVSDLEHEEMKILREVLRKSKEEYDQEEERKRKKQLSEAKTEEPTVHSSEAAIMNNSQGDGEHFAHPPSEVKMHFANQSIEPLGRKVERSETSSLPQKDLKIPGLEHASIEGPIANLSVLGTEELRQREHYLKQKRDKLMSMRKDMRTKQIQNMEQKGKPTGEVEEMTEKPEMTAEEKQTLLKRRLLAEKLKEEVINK
UniProt P55210, sequence (P55210 whole entry, looked up): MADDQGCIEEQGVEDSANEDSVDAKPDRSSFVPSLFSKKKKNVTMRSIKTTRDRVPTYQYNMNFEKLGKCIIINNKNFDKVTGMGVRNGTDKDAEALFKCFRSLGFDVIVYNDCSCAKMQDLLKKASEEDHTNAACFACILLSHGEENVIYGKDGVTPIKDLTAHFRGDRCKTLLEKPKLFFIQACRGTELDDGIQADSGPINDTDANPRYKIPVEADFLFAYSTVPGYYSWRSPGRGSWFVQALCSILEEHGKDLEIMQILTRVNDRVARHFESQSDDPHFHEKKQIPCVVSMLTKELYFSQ
UniProt Q6UUV9, sequence (Q6UUV9 whole entry, looked up): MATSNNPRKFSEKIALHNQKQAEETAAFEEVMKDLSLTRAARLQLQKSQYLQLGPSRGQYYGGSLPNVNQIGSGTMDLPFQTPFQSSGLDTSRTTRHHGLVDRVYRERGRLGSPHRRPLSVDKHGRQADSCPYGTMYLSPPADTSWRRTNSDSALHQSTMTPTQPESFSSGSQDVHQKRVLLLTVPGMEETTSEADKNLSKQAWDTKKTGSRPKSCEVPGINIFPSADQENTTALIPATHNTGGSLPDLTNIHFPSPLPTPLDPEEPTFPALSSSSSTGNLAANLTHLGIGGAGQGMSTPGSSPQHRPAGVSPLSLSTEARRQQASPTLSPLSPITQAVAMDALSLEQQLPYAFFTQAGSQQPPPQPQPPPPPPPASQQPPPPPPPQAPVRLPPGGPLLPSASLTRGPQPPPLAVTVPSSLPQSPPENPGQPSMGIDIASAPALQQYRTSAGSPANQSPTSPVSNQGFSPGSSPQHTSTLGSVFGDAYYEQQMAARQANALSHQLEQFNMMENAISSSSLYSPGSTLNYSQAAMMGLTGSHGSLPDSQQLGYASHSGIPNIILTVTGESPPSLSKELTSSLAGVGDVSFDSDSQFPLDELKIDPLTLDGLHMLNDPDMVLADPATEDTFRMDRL
UniProt Q00537, sequence (Q00537 whole entry, looked up): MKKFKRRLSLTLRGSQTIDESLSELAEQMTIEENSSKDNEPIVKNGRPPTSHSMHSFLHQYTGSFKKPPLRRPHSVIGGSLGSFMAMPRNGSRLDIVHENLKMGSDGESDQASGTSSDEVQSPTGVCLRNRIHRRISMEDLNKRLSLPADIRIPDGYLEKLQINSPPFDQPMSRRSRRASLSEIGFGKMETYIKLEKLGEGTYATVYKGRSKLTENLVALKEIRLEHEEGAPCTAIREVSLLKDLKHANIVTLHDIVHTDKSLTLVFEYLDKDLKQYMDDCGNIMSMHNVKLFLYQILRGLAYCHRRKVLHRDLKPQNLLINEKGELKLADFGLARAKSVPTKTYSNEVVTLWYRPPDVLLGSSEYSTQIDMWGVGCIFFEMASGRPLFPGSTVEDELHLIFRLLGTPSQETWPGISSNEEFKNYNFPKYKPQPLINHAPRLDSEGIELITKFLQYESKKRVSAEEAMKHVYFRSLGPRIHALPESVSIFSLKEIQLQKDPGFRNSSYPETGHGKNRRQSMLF
UniProt Q13286, sequence (Q13286 whole entry, looked up): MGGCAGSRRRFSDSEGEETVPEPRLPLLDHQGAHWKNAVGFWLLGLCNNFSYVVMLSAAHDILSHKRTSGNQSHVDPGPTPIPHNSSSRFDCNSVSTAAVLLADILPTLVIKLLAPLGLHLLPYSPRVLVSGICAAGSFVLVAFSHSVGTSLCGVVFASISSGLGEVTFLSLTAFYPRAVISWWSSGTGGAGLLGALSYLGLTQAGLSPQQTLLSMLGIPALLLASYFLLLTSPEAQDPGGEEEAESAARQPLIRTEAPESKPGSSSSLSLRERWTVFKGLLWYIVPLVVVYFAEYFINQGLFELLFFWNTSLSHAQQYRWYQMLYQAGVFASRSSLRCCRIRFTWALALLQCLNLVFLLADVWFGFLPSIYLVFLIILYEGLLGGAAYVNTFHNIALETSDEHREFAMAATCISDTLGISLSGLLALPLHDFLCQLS
UniProt P30281, sequence (P30281 whole entry, looked up): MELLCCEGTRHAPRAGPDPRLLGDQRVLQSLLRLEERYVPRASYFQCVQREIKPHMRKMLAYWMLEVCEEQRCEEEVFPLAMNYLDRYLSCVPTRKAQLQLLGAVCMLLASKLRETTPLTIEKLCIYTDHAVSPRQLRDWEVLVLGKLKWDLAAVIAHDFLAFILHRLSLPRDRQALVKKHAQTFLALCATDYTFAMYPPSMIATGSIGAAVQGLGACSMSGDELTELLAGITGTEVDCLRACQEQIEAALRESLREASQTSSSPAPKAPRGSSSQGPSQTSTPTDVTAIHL
UniProt O43529, sequence (O43529 whole entry, looked up): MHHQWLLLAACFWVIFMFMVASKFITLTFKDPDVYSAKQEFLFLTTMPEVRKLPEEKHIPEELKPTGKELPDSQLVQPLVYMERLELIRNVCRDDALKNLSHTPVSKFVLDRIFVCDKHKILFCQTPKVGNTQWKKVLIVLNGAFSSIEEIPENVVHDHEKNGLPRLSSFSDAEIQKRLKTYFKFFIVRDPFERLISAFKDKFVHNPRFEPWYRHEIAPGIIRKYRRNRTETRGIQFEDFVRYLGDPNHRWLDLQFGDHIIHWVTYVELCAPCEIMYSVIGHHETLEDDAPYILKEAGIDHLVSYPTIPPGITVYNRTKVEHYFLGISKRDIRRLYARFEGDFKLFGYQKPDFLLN
UniProt P51636, sequence (P51636 whole entry, looked up): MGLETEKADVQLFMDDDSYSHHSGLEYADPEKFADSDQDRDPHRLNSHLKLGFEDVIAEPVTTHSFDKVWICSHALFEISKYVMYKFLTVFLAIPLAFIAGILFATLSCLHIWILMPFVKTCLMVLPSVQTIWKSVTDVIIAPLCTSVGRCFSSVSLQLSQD
UniProt Q6P5X5, sequence (Q6P5X5 whole entry, looked up): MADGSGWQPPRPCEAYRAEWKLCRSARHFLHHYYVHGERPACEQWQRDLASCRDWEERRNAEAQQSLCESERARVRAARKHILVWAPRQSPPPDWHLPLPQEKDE
UniProt O75503, sequence (O75503 whole entry, looked up): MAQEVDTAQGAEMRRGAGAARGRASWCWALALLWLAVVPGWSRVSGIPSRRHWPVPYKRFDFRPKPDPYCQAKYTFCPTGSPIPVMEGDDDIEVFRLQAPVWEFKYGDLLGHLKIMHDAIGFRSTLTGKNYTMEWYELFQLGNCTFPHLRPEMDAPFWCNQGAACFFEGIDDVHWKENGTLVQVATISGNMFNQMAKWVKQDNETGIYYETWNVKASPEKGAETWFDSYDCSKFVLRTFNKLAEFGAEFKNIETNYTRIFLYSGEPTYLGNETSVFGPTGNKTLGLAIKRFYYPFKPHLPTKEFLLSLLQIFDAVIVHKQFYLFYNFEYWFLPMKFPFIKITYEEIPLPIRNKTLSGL
UniProt Q86X95, sequence (Q86X95 whole entry, looked up): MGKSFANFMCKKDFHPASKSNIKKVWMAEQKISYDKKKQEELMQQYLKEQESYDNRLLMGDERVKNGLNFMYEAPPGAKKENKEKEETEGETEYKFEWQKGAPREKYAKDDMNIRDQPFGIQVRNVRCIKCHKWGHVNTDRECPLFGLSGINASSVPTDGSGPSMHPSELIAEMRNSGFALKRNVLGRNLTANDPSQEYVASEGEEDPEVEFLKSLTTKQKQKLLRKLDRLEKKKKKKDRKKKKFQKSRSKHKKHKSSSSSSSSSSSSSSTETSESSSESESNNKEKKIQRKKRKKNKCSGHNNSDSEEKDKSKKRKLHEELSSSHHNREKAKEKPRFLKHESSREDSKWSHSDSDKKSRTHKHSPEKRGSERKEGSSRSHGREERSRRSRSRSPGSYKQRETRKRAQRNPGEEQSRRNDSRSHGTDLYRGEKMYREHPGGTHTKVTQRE
UniProt P15954, sequence (P15954 whole entry, looked up): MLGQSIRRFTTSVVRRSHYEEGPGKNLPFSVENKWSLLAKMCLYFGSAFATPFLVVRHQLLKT
UniProt P24311, sequence (P24311 whole entry, looked up): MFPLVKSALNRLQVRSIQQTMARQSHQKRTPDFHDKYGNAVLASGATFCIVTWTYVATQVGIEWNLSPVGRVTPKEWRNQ

Target | log2 fold change (bafetinib) | log2 fold change [1] | log2 fold change (nilotinib) | log2 fold change [2] | log2 fold change (dasatinib) | log2 fold change [3] | log2 fold change (vorinostat) | log2 fold change (citarinostat) | log2 fold change [4] | log2 fold change [5] | log2 fold change [6] | log2 fold change [7] | log2 fold change (tipifarnib) | log2 fold change (mubritinib) | log2 fold change [8] | log2 fold change [9] | log2 fold change [10] | log2 fold change [11] | log2 fold change (entinostat) | log2 fold change (silmitasertib)
CASP7 isoform 3 (UniProt P55210) | -1.01 (active) | -0.401 | 0.145 | -0.001 | -0.239 | -0.102 | 0.044 | -0.058 | -0.048 | 0.021 |  |  |  |  |  |  |  |  |  | 
CFAP36 isoform 2 (UniProt Q96G28) | 0.022 | -0.055 |  |  | 0.014 |  | -0.014 | -0.022 | -0.025 | 0.065 | -0.047 | 0.128 | 0.002 | 0 | 0.027 | -0.1 | -0.095 | -0.152 | 0.023 | 0.131
CHST10 (UniProt O43529) | -0.036 | 0.052 | 0.092 | -0.081 |  | 0.104 | 0.015 |  | -0.032 |  | 0.071 | -0.09 | 0.05 | 0.064 | 0.059 | 0.023 | -0.142 |  | 0.048 | -0.059
CLPTM1L (UniProt G5E9Z2) | 0.156 | 0.176 | -0.22 | 0.099 |  | -0.053 | 0.022 |  | 0.445 |  | 0.037 |  |  | 0.047 | 0.139 | 0.237 | -0.175 | -0.028 | -0.012 | -0.05
CAB39L (UniProt Q9H9S4) | -0.055 | -0.041 |  |  | -0.255 |  | -0.197 | -0.093 | -0.043 | -0.101 |  | -0.032 | 0.042 |  | 0.035 | 0.083 |  | -0.162 | -0.016 | 
CLN3 (UniProt Q13286) | -0.099 |  | -0.016 | 0.002 | 0.064 | -0.02 |  | 0.042 | 0.072 | -0.033 | -0.049 | 0.028 | 0.1 | 0.09 |  |  | -0.112 | -0.124 |  | 0.025
CDC25B isoform 4 (UniProt P30305) | 0.081 | -0.022 | -0.513 (active) | -0.051 |  | -0.206 | 0.071 | 0.115 | 0.014 | -0.123 | 0.095 | -0.03 | 0.022 | 0.074 | -0.04 | -0.07 | -0.157 | 0.088 | 0.047 | 0.054
COX7B (UniProt P24311) | 0.109 | 0.037 | 0.053 | 0.037 | 0.074 | 0.01 | 0.012 | -0.013 | 0.036 | -0.026 | -0.011 |  | -0.024 | 0.026 | 0.094 | -0.001 | -0.028 | 0.02 | -0.054 | 0.039
CRYM-AS1 (UniProt A6NIL9) | 0.063 | 0.048 | -0.023 | -0.426 | -0.108 | -0.28 | 0.014 | 0.021 | -0.076 | -0.135 | -0.015 | -0.189 |  | 0.114 | 0.038 | -0.014 | 0.27 | 0.042 | -0.101 | 0.031
CCND3 (UniProt P30281) | 0.07 | -0.016 |  |  | -0.08 |  | 0.048 | 0 | 0.069 | 0.183 | 0.04 | 0.092 | 0.026 | 0.024 |  | -0.204 | -0.001 | 0.184 |  | 0.28
COX7C (UniProt P15954) | -0.066 | -0.077 | 0.148 | -0.041 | 0.073 | -0.158 | -0.017 | 0.079 | -0.089 | -0.059 |  | 0.366 | 0.105 | 0.112 | 0.009 | 0.048 | -0.013 | 0.046 | 0.014 | -0.003
CIR1 (UniProt Q86X95) | 0.001 | -0.091 |  |  | 0.079 |  | -0.056 | 0.06 | 0.067 | 0.024 | -0.131 | -0.06 | 0.223 | -0.113 | 0.014 | 0.061 | 0.309 | 0.018 | 0 | 0.105
CAV2 (UniProt P51636) | -1.25 (active) | -0.054 | 0.221 | -0.082 | 0.033 | 0.008 | 0.147 |  |  |  |  |  | 0.136 | 0.066 | -0.251 | -0.041 | 0.027 |  | -0.088 | 0.106
CDK17 isoform 2 (UniProt Q00537) | 0.117 | 0.039 |  |  | -0.171 |  | -0.114 | -0.245 | 0.321 | -0.083 | -0.07 |  | 0.037 | -0.04 | -0.066 | -0.258 | -0.04 | -0.074 | 0.035 | 0.088
CLN5 (UniProt O75503) | -0.945 (active) | 0.019 | 0.041 | -0.508 | -0.46 | 0.026 | -0.087 |  | -0.014 |  | -0.119 |  | 0.002 | -0.169 | -0.133 | -0.41 | -0.858 (active) |  | 0.02 | 0.192
CRTC1 isoform 2 (UniProt Q6UUV9) | 0.021 | -0.093 |  |  | -0.034 |  | 0.012 |  | -0.371 |  |  | -0.079 | -0.267 |  | -0.132 | -0.151 |  | 0.01 | 0.044 | 
CDC42SE1 (UniProt Q9NRR8) | -0.37 |  | 0.055 | 0.055 | -0.022 | -0.155 |  | -0.048 | -0.065 | -0.103 | 0.107 | -0.002 | -0.01 | -0.065 | -0.244 | 0.055 | -0.065 | -0.002 | -0.042 | 0.128
COMMD1 (UniProt Q8N668) | -0.162 | -0.085 | 0.009 | -0.179 |  | -0.057 | -0.032 | 0.039 | -0.018 | -0.065 |  | -0.087 | -0.016 | -0.069 | -0.043 |  | 0.051 | -0.069 | 0.008 | -0.021
C22orf39 (UniProt Q6P5X5) | -0.04 |  | -0.07 | 0.038 | -0.232 | -0.12 |  |  | 0.089 |  | -0.036 | 0.031 | -0.071 | 0.031 | 0.093 | -0.036 | -0.106 |  | 0.037 | 0.016
